Hit rate of the full screen: of about 310,000 compounds, about 14,000 (4.5%) showed an effect of 50% or more. The effect is printed as a negative number. The entries come from a sample that favours strong results as a whole.
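Note: peak tail current of the secondary pulse compared with the same well before compound.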

In the experiment the target is human ether-à-go-go-related gene (hERG) potassium channel (human, UniProt Q12809). Nature of the experiment: primary screen, population patch clamp on CHO cells stably expressing hERG; higher = less effect of the substance.
human ether-à-go-go-related gene (hERG) potassium channel, sequence (Q12809 whole entry, looked up): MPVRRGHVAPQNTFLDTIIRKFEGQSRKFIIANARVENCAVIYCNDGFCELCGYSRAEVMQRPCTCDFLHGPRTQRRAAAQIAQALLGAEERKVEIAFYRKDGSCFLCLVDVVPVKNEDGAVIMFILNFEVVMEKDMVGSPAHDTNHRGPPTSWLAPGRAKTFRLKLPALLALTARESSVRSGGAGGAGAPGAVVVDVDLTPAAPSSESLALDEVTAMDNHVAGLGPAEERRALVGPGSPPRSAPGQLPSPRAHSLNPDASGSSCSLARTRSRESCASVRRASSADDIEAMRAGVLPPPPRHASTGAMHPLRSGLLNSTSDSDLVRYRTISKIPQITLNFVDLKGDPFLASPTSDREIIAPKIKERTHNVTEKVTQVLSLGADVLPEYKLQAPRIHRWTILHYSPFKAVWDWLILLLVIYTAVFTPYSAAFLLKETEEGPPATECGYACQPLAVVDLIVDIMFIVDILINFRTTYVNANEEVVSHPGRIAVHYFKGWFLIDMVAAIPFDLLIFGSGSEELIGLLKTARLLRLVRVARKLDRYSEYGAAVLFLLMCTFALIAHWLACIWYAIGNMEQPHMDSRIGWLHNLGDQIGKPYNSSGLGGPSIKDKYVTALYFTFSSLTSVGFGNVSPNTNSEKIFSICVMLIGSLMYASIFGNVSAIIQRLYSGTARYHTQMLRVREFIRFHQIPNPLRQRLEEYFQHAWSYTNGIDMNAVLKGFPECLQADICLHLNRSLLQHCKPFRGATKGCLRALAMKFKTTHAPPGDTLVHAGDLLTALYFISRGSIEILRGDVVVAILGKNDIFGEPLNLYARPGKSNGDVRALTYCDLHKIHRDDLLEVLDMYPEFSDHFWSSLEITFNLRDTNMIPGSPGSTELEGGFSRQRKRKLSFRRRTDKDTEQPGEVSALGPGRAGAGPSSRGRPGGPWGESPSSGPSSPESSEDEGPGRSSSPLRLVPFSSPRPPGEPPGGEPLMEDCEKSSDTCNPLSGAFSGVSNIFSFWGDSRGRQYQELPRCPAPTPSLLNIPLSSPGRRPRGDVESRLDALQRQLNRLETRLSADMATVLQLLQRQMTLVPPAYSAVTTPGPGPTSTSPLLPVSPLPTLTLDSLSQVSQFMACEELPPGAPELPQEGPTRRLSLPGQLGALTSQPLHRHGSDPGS
As for `CCOC(=O)C1=C(O)/C(=C\c2ccc(O)c(OCC)c2)N=C1C`, the “hERG current change (%, negative = inhibition) at 10uM” value is 8.17%.

As for `Br.Cc1ccc(C2=CSC3=NCCN23)cc1`, the “hERG current change (%, negative = inhibition) at 10uM” value was -4.96%. With `O=C(CCN1CCN(c2ccc(F)cc2)CC1)Nc1ccc(F)cc1`, the “hERG current change (%, negative = inhibition) at 10uM” value is reported as -56.8%. For the molecule `COc1ccccc1C(=O)Nc1ccnn1C1CCN(C(=O)c2ccoc2C)CC1`, the “hERG current change (%, negative = inhibition) at 10uM” value is -62.9%. Turning to `CC1CCN(c2nc3ccccc3nc2C(C#N)C(=O)NC2CCCCC2)CC1` (stereo not shown), the “hERG current change (%, negative = inhibition) at 10uM” value came out at 10.1%. For `O=C(Oc1ccccc1C(=S)N1CCOCC1)c1ccccc1` the value was 7.59%. Turning to `O=C(Nc1cc([N+](=O)[O-])ccc1Cl)C1CC1`, the “hERG current change (%, negative = inhibition) at 10uM” value is recorded as 14.1%. Consider `Cc1c(C(=O)Nc2ccccc2)cnn1-c1ccccc1`, for which the “hERG current change (%, negative = inhibition) at 10uM” value was -3.03%. In the case of `CCOc1ccc(S(=O)(=O)n2nnc3ccccc32)cc1C`, the “hERG current change (%, negative = inhibition) at 10uM” value is 14.6%. As to `N#Cc1nc(-c2ccccc2Cl)oc1N1CCN(C(=O)c2ccco2)CC1`, the “hERG current change (%, negative = inhibition) at 10uM” value was -9.47%. For `Cc1ccc2nc(N(CCCN(C)C)C(=O)COc3ccc(Cl)cc3)sc2c1.Cl` the value was -8.71%; for `Cc1cc(NC(=O)CSCC(=O)Nc2cc(Cl)ccc2N2CCN(C)CC2)no1`, -25.7%. For `COC(=O)c1cccc(CSc2nnc(C)s2)c1` the value was -1.67%. `Cc1ccc(NNC(=O)c2ccno2)c(C)c1`: the “hERG current change (%, negative = inhibition) at 10uM” value is recorded as 11.1%. For `CCSc1nc(-c2ccccc2)nc2c1CCCC2` the value was 7.26%. `CCCn1c(O)c(N=NC(=O)c2cccnc2)c2cc(Br)ccc21`: the “hERG current change (%, negative = inhibition) at 10uM” value came to -3.7%. In the case of `O=S(=O)(c1ccccc1)N1CCN(c2cc(-c3ccccc3)nc3ncnn23)CC1`, the “hERG current change (%, negative = inhibition) at 10uM” value is -11.8%. In the case of `Cc1ccc(/C=N/N2CCN(C3c4ccccc4-c4ccccc43)CC2)s1`, the “hERG current change (%, negative = inhibition) at 10uM” value was found to be 0.486%. On to `COc1ccc2c(CC(=O)NCCN3C(=O)S/C(=C\c4cccnc4)C3=O)coc2c1`, for which the “hERG current change (%, negative = inhibition) at 10uM” value is on record as -9.62%. For `COc1ccc(/C=C2\CCn3c2nc2cc(C(=O)O)ccc2c3=O)cc1` the value was 9.07%. In the case of `O=C(NC(CC(=O)N1CCN(c2ccccc2O)CC1)c1ccccc1)c1ccccc1Cl` (stereo not shown), the “hERG current change (%, negative = inhibition) at 10uM” value was -70.6%.

In the case of `COc1ccccc1CN1CC(C(=O)NCc2ccc(C)c(F)c2)CCC1=O` (stereo not shown), the “hERG current change (%, negative = inhibition) at 10uM” value was 0.721%. As for `CCOC(=O)c1cc(CC)sc1NC(=O)C1CC1`, the “hERG current change (%, negative = inhibition) at 10uM” value is reported as -7.16%.

For the molecule `c1cncc(CNc2ncnc3ccc(-c4ccoc4)cc23)c1`, the “hERG current change (%, negative = inhibition) at 10uM” value is -71.4%. For `COc1ccc(OC)c(N(CC(=O)N2CCCCC2)S(=O)(=O)c2ccc(OC)c(OC)c2)c1` the value was 10.6%. For `O=[N+]([O-])c1ccc(Sc2nccn2Cc2ccccc2)cc1` the value was -59.5%; for `Cc1ccc2cc(/C=C/C(=O)c3ccco3)c(Cl)nc2c1`, 15.2%; for `COc1ccc(CCC(=O)Nc2ccc3c(c2)OCO3)cc1`, 2.6%. For `Cc1nc2ccccn2c1P(=Nc1ccccc1)(N(C)C)N(C)C` the value was -52.5%; for `COc1ccc(/C=N\NC(=O)COc2ccccc2Cl)cc1Cn1nc(C)cc1C`, 8.15%.

Consider `Oc1ccc(/C=N/Nc2nccnc2Cl)cc1`, for which the “hERG current change (%, negative = inhibition) at 10uM” value is listed as 1.47%.

`COc1ccc(CNC(=O)C(=O)NCC2CCCO2)cc1` (stereo not shown): the “hERG current change (%, negative = inhibition) at 10uM” value is 9.7%. Regarding `O=C1COc2ccc3ccccc3c21`, the “hERG current change (%, negative = inhibition) at 10uM” value was found to be -4.35%. For `CSc1ccc(CN(C)CC(=O)NC(=O)NC(C)(C)C)cc1`, the “hERG current change (%, negative = inhibition) at 10uM” value is listed as -3.83%. For `O=C(CSc1nnc(-c2ccco2)n1-c1ccccc1)NCc1ccco1` the value was -67.8%; for `COc1ccc(C(=O)O)cc1S(=O)(=O)Nc1cccc(C)c1`, -18.9%; for `Cc1ccc(C(=O)NCCN2CCOCC2)cc1`, 12%. With `CCc1ccc(CNc2ccc3c(c2)ncn3C(C)(C)C)cc1`, the “hERG current change (%, negative = inhibition) at 10uM” value was -36.1%. For `COCCNC(=O)c1cc(-c2ccccc2)n(CC2CC(c3ccc(OC)cc3)=NO2)n1` (stereo not shown) the value was -10.7%; for `Cc1oc2c(c(C)cc3oc(=O)c(CC(=O)NCCCN4CCCC4=O)c(C)c32)c1C`, -0.519%; for `O=C(CNC(=O)c1ccc(F)cc1)NCc1ccccn1`, -1.73%.

For the molecule `CN(CC(=O)NCCCN1CCOCC1)S(=O)(=O)c1ccc(F)cc1`, the “hERG current change (%, negative = inhibition) at 10uM” value is on record as 15.4%. As to `C[C@]12CC[C@@H]3c4ccc(O)cc4CC[C@H]3[C@@H]1CC[C@@H]2OC(=O)CCC1CCCC1`, the “hERG current change (%, negative = inhibition) at 10uM” value is given as 14%. For the molecule `Cc1ccccc1C(OCC(O)CN1CCN(CCO)CC1)c1ccccc1.O=C(O)C(=O)O` (stereo not shown), the “hERG current change (%, negative = inhibition) at 10uM” value was -12.1%. For `CC(OC(=O)C1CCN(S(=O)(=O)c2ccccc2)CC1)C(=O)Nc1ncc(Cl)cc1Cl` (stereo not shown) the value was -64%; for `Oc1ccccc1C(=S)N1CCN(C(=S)c2ccccc2O)CC1`, 18.4%. For `Cc1cc(Oc2ccccc2)nc(SCC(=O)Nc2ccccc2)n1` the value was 19.4%; for `O=C(NCc1ccccc1)c1ccc(CS(=O)Cc2ccc(Cl)cc2)o1` (stereo not shown), -62.5%; for `COc1cc(CN2CCC(Cc3ccccc3)CC2)cc(OC)c1OC.O=C(O)C(=O)O`, -52.8%. For `COc1ccc(CC2(CO)CCN(CC3=Cc4cc(Cl)ccc4OC3)CC2)cc1` the value was -58.3%; for `CN(C(=O)c1cccc(Cl)c1)C1CCCN(Cc2ccccc2F)C1` (stereo not shown), 0.373%; for `c1ccc(CN2CCc3nc4ccccc4cc3C2)cc1`, -4.62%.
